Test systems include SR leukemia; RPMI-8226 leukemia; OVCAR-8 ovarian; OVCAR-4 ovarian; IGROV1 ovarian; OVCAR-3 ovarian; HS 578T breast; NCI/ADR-RES ovarian; OVCAR-5 ovarian; SK-OV-3 ovarian.
What all share (experiment): NCI-60 one-dose screen, 48 h (100 = growth as untreated, 0 = no growth, -100 = all killed)
Details in all cases: 10 µM unless noted

Compounds without any hit were thinned out: in the full panel of roughly 83,000, 20% have a hit.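 Treatment: one concentration, 48 hours, 96-well format. Scoring: percent growth, with anything below 10 considered active.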 Values without a mark were called inactive. Active and inactive are the calls of the source.

In the case of `CCCCCOc1ccc(/C=N/Nc2cc(C)nc3ccc(Br)cc23)cc1`, the growth in the assay with SR leukemia was -9.53% (active); in the assay on RPMI-8226 leukemia it was -8.25% (active); in the assay on OVCAR-8 ovarian, -46.3% (active); with OVCAR-4 ovarian it was 4.88% (active); in the assay on IGROV1 ovarian, -11.7% (active); with OVCAR-3 ovarian, -83.2% (active). Besides, the values for the growth in the assay with HS 578T breast and in the assay on NCI/ADR-RES ovarian were 85.5% and 63.6%, respectively.
Regarding `COc1cc(C(=O)c2cnc(-c3ccc4cc[nH]c4c3)[nH]2)cc(OC)c1OC`, the growth was 6.26% (active) with SR leukemia; -0.63% (active) with RPMI-8226 leukemia; 32.2% in the assay on OVCAR-5 ovarian; 39.3% with OVCAR-4 ovarian; 23.5% in the assay on SK-OV-3 ovarian; 26.3% in the assay on IGROV1 ovarian. Moreover, the growth in the assay on OVCAR-3 ovarian was -34.2% (active); with HS 578T breast, 20.6%; in the assay with NCI/ADR-RES ovarian it was 8.52% (active).
Turning to `C=C(C)[C@@H]1CC[C@]2(CO)CC[C@]3(C)[C@H](CC[C@@H]4[C@@]5(C)CCCNC(C)(C)[C@@H]5CC[C@]43C)[C@@H]12`, the growth is -40.4% (active) in the assay on SR leukemia; -36.9% (active) with RPMI-8226 leukemia; 23.5% in the assay with OVCAR-8 ovarian; 31.8% in the assay with OVCAR-4 ovarian; 92.2% in the assay on SK-OV-3 ovarian; 36.3% in the assay on IGROV1 ovarian. Also, the growth is 44.4% with OVCAR-3 ovarian, 46.8% in the assay with HS 578T breast and 44.8% with NCI/ADR-RES ovarian.
On to `Cc1cc(NC(=O)c2cnc(N3CCN(CCOCCOCCOCCOCCC(=O)N[C@H](C(=O)N4C[C@H](O)C[C@H]4C(=O)N[C@@H](C)c4ccc(-c5scnc5C)cc4)C(C)(C)C)CC3)cn2)c2ncccc2c1`, for which the growth in the assay on SR leukemia was 7.46% (active); in the assay with RPMI-8226 leukemia it was -26.5% (active); in the assay on OVCAR-5 ovarian, 80.4%; in the assay on OVCAR-4 ovarian it was 14.7%; in the assay on SK-OV-3 ovarian, 63.9%; with IGROV1 ovarian it was -37.8% (active). Also, the growth is -30.8% (active) in the assay with OVCAR-3 ovarian, 6.9% (active) in the assay with HS 578T breast and 90.5% with NCI/ADR-RES ovarian.
`CN1C2CCC1CN(c1cnc(C(=O)Nc3cc(F)cc4cccnc34)cn1)C2`: the growth with SR leukemia was 22.4%; in the assay on RPMI-8226 leukemia, 44.5%; in the assay with OVCAR-5 ovarian it was 70.3%; in the assay with OVCAR-4 ovarian, 8.7% (active); with SK-OV-3 ovarian, 81.9%; in the assay on IGROV1 ovarian, 6.34% (active). The growth was 20.4% in the assay on OVCAR-3 ovarian, 54.6% in the assay with HS 578T breast and 42.1% in the assay on NCI/ADR-RES ovarian.
Turning to `COc1ccc(C(=O)/C=C/c2cn(Cc3ccc(Cl)cc3)c3ccccc23)cc1`, the growth in the assay on SR leukemia is 20.1%; with RPMI-8226 leukemia, 70.7%; in the assay with OVCAR-5 ovarian, 13.4%; in the assay with OVCAR-4 ovarian it was 76.3%; with SK-OV-3 ovarian, 57.4%; in the assay with IGROV1 ovarian it was 23.7%. Moreover, the results for the growth with OVCAR-3 ovarian, in the assay on HS 578T breast and in the assay with NCI/ADR-RES ovarian were 57.6%, 60% and 38.4%, respectively.
For `O=C(Nc1nc2ccc(S(=O)(=O)Nc3ccc(C4(C(F)(F)F)CC4)cc3)cc2[nH]1)c1cnccn1`, the growth in the assay with SR leukemia was 20%; in the assay on RPMI-8226 leukemia it was 30.3%; in the assay on OVCAR-5 ovarian, 56.8%; in the assay with OVCAR-4 ovarian, 46.1%; in the assay with SK-OV-3 ovarian, 58%; with IGROV1 ovarian, 40.3%. For the same compound, the growth in the assay on OVCAR-3 ovarian was -18.6% (active); in the assay with HS 578T breast, 17.6%; in the assay on NCI/ADR-RES ovarian, 21%.
In the case of `Cc1ccc(C2C3CC4CCCCC4N3[C@@]3(C(=O)Nc4cc(Cl)ccc43)C2C(=O)c2nc3ccccc3[nH]2)cc1` (stereo partly drawn), the growth was 21.2% in the assay with SR leukemia; 9.27% (active) with RPMI-8226 leukemia; 49% in the assay with OVCAR-5 ovarian; 30.6% in the assay with OVCAR-4 ovarian; 77.6% in the assay with SK-OV-3 ovarian; 26.4% with IGROV1 ovarian. In addition, the growth was 33.4% in the assay on OVCAR-3 ovarian, 61% in the assay with HS 578T breast and 41.7% with NCI/ADR-RES ovarian.
In the case of `Clc1ccc(N2N=C(c3cccc(Nc4ccncc4)c3)CC2c2ccc(Br)cc2)cc1` (stereo not drawn), the growth in the assay on SR leukemia was 1.87% (active); in the assay with RPMI-8226 leukemia, -2.67% (active); in the assay on OVCAR-8 ovarian it was -18.7% (active); with OVCAR-4 ovarian, 0.0501% (active); in the assay on SK-OV-3 ovarian, 85.7%; with IGROV1 ovarian, 3.01% (active). For the same compound, the growth with OVCAR-3 ovarian is 37.7%; with HS 578T breast it was 60.5%; in the assay on NCI/ADR-RES ovarian, 39.6%.
Take `C/C(=C(/c1ccccc1)c1ccc(OCC(O)CNCCN2CCOCC2)cc1)c1ccccc1` (stereo not drawn): the growth in the assay with SR leukemia is 0.691% (active); in the assay with RPMI-8226 leukemia, 20.4%; in the assay on OVCAR-5 ovarian, 76.2%; with OVCAR-4 ovarian, 70.3%; with SK-OV-3 ovarian, 95.4%; in the assay with IGROV1 ovarian it was 63.3%. In addition, the growth in the assay with OVCAR-3 ovarian was 77.9%; with HS 578T breast it was 70.5%; with NCI/ADR-RES ovarian it was 80.2%.
`CN1CCN(c2ccc3nc(-c4cc(C(C)(C)C)c(O)c(C(C)(C)C)c4)[nH]c3c2)CC1`: the growth in the assay with SR leukemia is -14.5% (active); in the assay with RPMI-8226 leukemia it was -24.2% (active); in the assay with OVCAR-5 ovarian, 91.6%; in the assay with OVCAR-4 ovarian, 75.9%; with SK-OV-3 ovarian it was 83.9%; in the assay on IGROV1 ovarian, 88%. For the same compound, the results for the growth with OVCAR-3 ovarian, in the assay with HS 578T breast and in the assay with NCI/ADR-RES ovarian were 74.4%, 71.9% and 86.8%, respectively.
For the compound `O=C1c2ccccc2-c2c1c1c(NCCCO)nc3ccccc3c1n2Cc1ccccc1`, the growth in the assay on SR leukemia is 5.22% (active); in the assay on RPMI-8226 leukemia, 46.2%; in the assay on OVCAR-8 ovarian, 25.9%; in the assay on OVCAR-4 ovarian, 10.7%; with SK-OV-3 ovarian it was 23.8%; in the assay with IGROV1 ovarian it was 15.7%. Further, the values for the growth in the assay on OVCAR-3 ovarian and with NCI/ADR-RES ovarian were 14.4% and 3.37% (active), respectively.
As to `CCCCOc1ccc(/C=N/Nc2cc(C)nc3ccc(Cl)cc23)cc1`, the growth in the assay with SR leukemia is -20.8% (active); in the assay with RPMI-8226 leukemia, -31.6% (active); with OVCAR-5 ovarian, 88.9%; in the assay on OVCAR-4 ovarian, 5.29% (active); in the assay on SK-OV-3 ovarian, 79.5%; in the assay with IGROV1 ovarian it was -71.6% (active). Moreover, the growth in the assay with OVCAR-3 ovarian is -76.7% (active); in the assay with HS 578T breast it was 47.7%; in the assay on NCI/ADR-RES ovarian, 58.7%.
As to `CCCCCCCCCCCCCCCC(=O)OC[C@@]1(O)C[C@@]23CC[C@@H]4C(C)(C)CCC[C@@]4(C)[C@@H]2CC[C@H]1C3`, the growth in the assay with SR leukemia is 22.9%; in the assay on RPMI-8226 leukemia, 81.9%; in the assay with OVCAR-5 ovarian, 108%; with OVCAR-4 ovarian, 97.7%; in the assay with SK-OV-3 ovarian, 113%; in the assay on IGROV1 ovarian, 107%. Moreover, the growth with OVCAR-3 ovarian is 103%; in the assay on HS 578T breast, 98.9%; in the assay on NCI/ADR-RES ovarian, 102%.
As to `COc1ccc2nc(N=Nc3c(O)ccc4ccccc34)sc2c1`, the growth with SR leukemia is 16.6%; in the assay on RPMI-8226 leukemia, 38.1%; in the assay with OVCAR-8 ovarian, 24.3%; with OVCAR-4 ovarian, 28.3%; with SK-OV-3 ovarian it was 38.2%; in the assay with IGROV1 ovarian it was 22.4%. For the same compound, the values for the growth in the assay on OVCAR-3 ovarian, in the assay on HS 578T breast and in the assay with NCI/ADR-RES ovarian were 34.9%, 83% and 9.35% (active), respectively.

Source of the values: PubChem BioAssay (NCI).
